The sample as a whole holds a higher share of hits than the screen did. The hit rate among all sequences tested is not known here. Unmarked numbers belong to inactive results.

The assay relates to T1, Caupolican (Caup) homeodomain DNA-binding domain.
T1 sequence: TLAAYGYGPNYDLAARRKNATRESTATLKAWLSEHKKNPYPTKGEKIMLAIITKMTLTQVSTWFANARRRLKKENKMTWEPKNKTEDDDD
The experiment in a line: PBM E-score (8-mer, recovered from the published 9-mer minima) (E-score (dimensionless, -0.5 to 0.5)); Drosophila protein; higher = stronger relative binding preference, active = 0.31 or more. Put shortly: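 An enrichment score, with higher meaning stronger, expresses relative binding preference for each short DNA word. The protein used was Caup's homeodomain DNA-binding domain (residues 214-303), produced by in vitro transcription and translation and tested at 100 nM on custom-designed protein binding microarrays. The 8-mer values were recovered from published 9-mer scores, each equal to the lower of its two constituent 8-mer scores.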
Regarding AACACACT, the “PBM E-score” value was 0.256.

For the sequence ACACACGT, the “PBM E-score” value was 0.254.

Consider CTTTGCGA, for which the “PBM E-score” value was -0.0806.

Regarding ATGTAAAG, the “PBM E-score” value was 0.317 (active).

Turning to CACTTGGA, the “PBM E-score” value was 0.0572.

Take TAGCGGGA: the “PBM E-score” value is -0.169.

In the case of AACTACGT, the “PBM E-score” value was 0.151.

Turning to GAACACGA, the “PBM E-score” value is 0.32 (active).

For ATCAAGAT, the “PBM E-score” value is 0.0803.

ATGTACGA: the “PBM E-score” value was 0.395 (active).

Consider CTGTGTCA, for which the “PBM E-score” value was 0.142.

Regarding GTGCTCCA, the “PBM E-score” value was -0.0875.

Turning to CGTGAACA, the “PBM E-score” value was 0.206.

Take CGACAAGC: the “PBM E-score” value is 0.224.

On to CATACATC, for which the “PBM E-score” value is 0.251.

Take CAAATGTA: the “PBM E-score” value is 0.294.

As for AGGCCGTA, the “PBM E-score” value was -0.041.

On to GAACAGTA, for which the “PBM E-score” value is 0.173.

Consider CGCTTGGA, for which the “PBM E-score” value is -0.0438.

Turning to GAACAACA, the “PBM E-score” value is 0.292.

For CACAACAA, the “PBM E-score” value was 0.29.

On to CTGTCAAC, for which the “PBM E-score” value is 0.186.

Turning to CAGGGCTA, the “PBM E-score” value is -0.125.

CTCTTCTA: the “PBM E-score” value was -0.00512.

On to AACACGGC, for which the “PBM E-score” value was 0.166.

As to CTCGACTC, the “PBM E-score” value is -0.0783.

As to ATTGTCAC, the “PBM E-score” value was 0.224.

For AAGTGTAG, the “PBM E-score” value is 0.17.

In the case of ATTAGATG, the “PBM E-score” value is 0.235.

Consider AAAGATTT, for which the “PBM E-score” value was -0.00222.

For AACATTGT, the “PBM E-score” value was ≥ 0.347 (active).

As for GTAGGCAC, the “PBM E-score” value was -0.096.

For GATACATA, the “PBM E-score” value is 0.321 (active).

Take AGTATCTA: the “PBM E-score” value is 0.166.

Take CTACATCA: the “PBM E-score” value was 0.253.

As for GTTAAAGA, the “PBM E-score” value is 0.0986.

In the case of CCCACCTA, the “PBM E-score” value is -0.1.

Take TCTTGTCA: the “PBM E-score” value was 0.329 (active).

As to CGATATAC, the “PBM E-score” value is 0.0606.

GACTTACA: the “PBM E-score” value is 0.246.

TCATTTAA: the “PBM E-score” value is 0.167.

With AGTGTACC, the “PBM E-score” value was 0.207.

CGCGGAGA: the “PBM E-score” value was -0.112.

In the case of TGTAAACA, the “PBM E-score” value was ≥ 0.36 (active).

With CGACCTCC, the “PBM E-score” value is -0.138.

For GCATGGAC, the “PBM E-score” value is -0.00539.

AGGAACGC: the “PBM E-score” value was -0.132.

Take GACAAGCC: the “PBM E-score” value is 0.212.

Consider GTTTGTCA, for which the “PBM E-score” value is 0.187.

Turning to ACAAATCC, the “PBM E-score” value was 0.179.

Turning to ACATGCAT, the “PBM E-score” value is 0.376 (active).

With AAGTGGAC, the “PBM E-score” value was -0.00011.

Turning to ACCCAGGC, the “PBM E-score” value was -0.17.

Turning to GCATGTAC, the “PBM E-score” value was 0.413 (active).

For AATGTCAC, the “PBM E-score” value is 0.303.

Take CTTGTTGA: the “PBM E-score” value is 0.26.

Regarding AATAACAT, the “PBM E-score” value is 0.348 (active).

AGGTAACA: the “PBM E-score” value is 0.327 (active).

In the case of ATGTCCAG, the “PBM E-score” value is 0.2.

For GCAGTACA, the “PBM E-score” value was 0.196.

With AGTGTACG, the “PBM E-score” value was 0.152.

For the sequence GCATCGTA, the “PBM E-score” value was -0.088.

Take GCAACACA: the “PBM E-score” value was 0.144.

In the case of GCACAAGA, the “PBM E-score” value is 0.0557.

For the sequence CAACATGA, the “PBM E-score” value was 0.344 (active).

For GTTGTTGA, the “PBM E-score” value is 0.321 (active).

With CTGTACAG, the “PBM E-score” value is 0.164.

As to AAATACTT, the “PBM E-score” value was 0.1.

As to CACATGTG, the “PBM E-score” value is 0.18.

Regarding ATCGTGTG, the “PBM E-score” value is 0.149.

In the case of AGTTCTGG, the “PBM E-score” value is -0.0428.

For the sequence ACATAAAG, the “PBM E-score” value is 0.215.

AACATGGC: the “PBM E-score” value is 0.328 (active).

GGACAACC: the “PBM E-score” value was 0.169.

As to GTCAACGA, the “PBM E-score” value was 0.118.

With TGACATAA, the “PBM E-score” value was 0.311 (active).

As to CTTAACAA, the “PBM E-score” value was 0.228.

Consider CTAACACA, for which the “PBM E-score” value is 0.276.

AAGTCAAA: the “PBM E-score” value was 0.0275.

For ATACACAA, the “PBM E-score” value is ≥ 0.341 (active).

As for CCACAGAA, the “PBM E-score” value is -0.00495.

Consider CCCTTGTA, for which the “PBM E-score” value was 0.337 (active).

As to CACCTACA, the “PBM E-score” value was 0.17.

For the sequence CGTGTATA, the “PBM E-score” value is 0.321 (active).

As to TACACGGA, the “PBM E-score” value was 0.375 (active).

For GCTACATA, the “PBM E-score” value is 0.248.

As for TGTGAACA, the “PBM E-score” value is 0.31 (active).

With CGCATGCA, the “PBM E-score” value was 0.025.

With GCCCCGGC, the “PBM E-score” value was -0.316.

ATAACAGG: the “PBM E-score” value was 0.155.

Turning to ATGTTAGA, the “PBM E-score” value was 0.329 (active).

As for AGATATTG, the “PBM E-score” value is 0.0643.

Take TCGTATAA: the “PBM E-score” value was 0.121.

For ATCAAAGC, the “PBM E-score” value was -0.0471.

CGAACGAC: the “PBM E-score” value is 0.0606.

In the case of AATGTATG, the “PBM E-score” value was 0.243.

In the case of AATTTTCT, the “PBM E-score” value was 0.0254.

On to AACAACCT, for which the “PBM E-score” value was 0.243.

Regarding ACGCAACA, the “PBM E-score” value was 0.215.

TGACAGCA: the “PBM E-score” value is 0.185.

TTACATAA: the “PBM E-score” value is 0.339 (active).

Regarding GGCTATAC, the “PBM E-score” value was -0.0714.

As for GGACTCCA, the “PBM E-score” value is -0.13.

Take CGATATTC: the “PBM E-score” value was -0.0778.

For the sequence ACACCTCT, the “PBM E-score” value is 0.111.

For AGCCCATG, the “PBM E-score” value was 0.00842.

CTAAATAA: the “PBM E-score” value is 0.181.

With ACGTAACA, the “PBM E-score” value is 0.263.

On to CTTTGTCA, for which the “PBM E-score” value was 0.0793.

Consider AGTGAATG, for which the “PBM E-score” value was 0.0689.

In the case of CGGTAGGC, the “PBM E-score” value is -0.149.

For the sequence CGTATCAC, the “PBM E-score” value was 0.101.

Take CTCGTCAA: the “PBM E-score” value was 0.0256.

For the sequence AGCGAGGG, the “PBM E-score” value is -0.182.

For the sequence AAATGTAA, the “PBM E-score” value was 0.277.

With ATCTTCTG, the “PBM E-score” value is -0.0212.

With CTGGGCTC, the “PBM E-score” value is -0.186.

Consider AATATACT, for which the “PBM E-score” value is 0.155.

Take AGCGCGGC: the “PBM E-score” value is -0.184.

On to AAACAACA, for which the “PBM E-score” value is 0.363 (active).

As to ATTCGTGA, the “PBM E-score” value is 0.114.

For TAGTGTCA, the “PBM E-score” value was 0.182.

With GTTGGATA, the “PBM E-score” value was 0.0774.

As for AAAACCGG, the “PBM E-score” value was -0.0173.

As for GTGACCTA, the “PBM E-score” value is 0.0131.

For CTGTTGAC, the “PBM E-score” value was 0.137.

For ATCTACAC, the “PBM E-score” value was 0.227.

Take ATCCTGAG: the “PBM E-score” value was -0.0222.

Turning to ACTTACAC, the “PBM E-score” value was 0.245.

Take ACAAGACG: the “PBM E-score” value is 0.257.

As for AACATGTA, the “PBM E-score” value was ≥ 0.48 (active).

Turning to CTGTCAAG, the “PBM E-score” value is -0.017.

With AGTTACAA, the “PBM E-score” value is 0.295.

As to CACATGTC, the “PBM E-score” value was 0.387 (active).

For the sequence ACCTTGTG, the “PBM E-score” value was 0.0927.

Turning to ACACGGAT, the “PBM E-score” value is 0.339 (active).

As to AACACTAA, the “PBM E-score” value is 0.166.

As to CCGTGTAA, the “PBM E-score” value is 0.35 (active).

Regarding GCAACAAC, the “PBM E-score” value was 0.205.

With TAAGTAGA, the “PBM E-score” value is 0.11.

Take ATGAGCTC: the “PBM E-score” value is -0.0796.

In the case of CGTTGTAG, the “PBM E-score” value is 0.154.

For AGATCGGA, the “PBM E-score” value is 0.0416.

On to ACTACAGG, for which the “PBM E-score” value was 0.199.

For the sequence ATGTAGTC, the “PBM E-score” value was 0.331 (active).

The values above are taken from the supplement of paper PMC3724861.
